Test results from publication PMC7862700, “An all-to-all approach to the identification of sequence-specific readers for epigenetic DNA modifications on cytosine”.

Columns and labels:
Experiment in all cases: DAPPL (digital affinity profiling via proximity ligation, sequencing); 10 mM Tris-HCl pH 7.5, 50 mM NaCl, 1 mM DTT, 4% glycerol, room temperature, 30 min; GST-TFs on glutathione beads, 16-mer random dsDNA library, 0.1% formaldehyde crosslink after washing; high values mean tight binding
FEV = molecular target: T1, FEV (Homo sapiens, UniProt Q99581 1-238); conditions: protein: recombinant; tags: N-terminal GST; dsDNA, one strand shown
T1 sequence: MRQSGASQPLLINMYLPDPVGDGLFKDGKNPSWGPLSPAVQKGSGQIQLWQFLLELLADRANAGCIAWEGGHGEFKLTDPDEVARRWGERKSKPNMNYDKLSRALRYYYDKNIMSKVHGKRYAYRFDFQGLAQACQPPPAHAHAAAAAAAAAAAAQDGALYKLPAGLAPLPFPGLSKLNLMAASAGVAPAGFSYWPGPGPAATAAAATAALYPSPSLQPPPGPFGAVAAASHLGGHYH
In short: (§1)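 Each value of binding signal is a hexamer's read frequency for a factor divided by the same hexamer's frequency in the tag-only sample. Barcoded, bead-captured GST fusions of human transcription factors made in yeast were pooled with that sample and incubated with 200 nmole of a random double-stranded 16-mer DNA library in Tris/NaCl/DTT/glycerol buffer at room temperature for 30 min. Washing, 0.1% formaldehyde crosslinking, proximity ligation, PCR and Illumina NextSeq500 sequencing followed.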

ETV5 = ETV5 (Homo sapiens, UniProt P41161 1-510); conditions: protein: recombinant; tags: N-terminal GST; dsDNA, one strand shown
In short: as §1

HSF1 = HSF1 (Homo sapiens, UniProt Q00613 1-529); conditions: protein: recombinant; tags: N-terminal GST; chain copies: 3; dsDNA, one strand shown
In short: as §1

SPIC = molecular target: T2, SPIC (Homo sapiens, UniProt Q8N5J4 1-248); conditions: protein: recombinant; tags: N-terminal GST; dsDNA, one strand shown
T2 sequence: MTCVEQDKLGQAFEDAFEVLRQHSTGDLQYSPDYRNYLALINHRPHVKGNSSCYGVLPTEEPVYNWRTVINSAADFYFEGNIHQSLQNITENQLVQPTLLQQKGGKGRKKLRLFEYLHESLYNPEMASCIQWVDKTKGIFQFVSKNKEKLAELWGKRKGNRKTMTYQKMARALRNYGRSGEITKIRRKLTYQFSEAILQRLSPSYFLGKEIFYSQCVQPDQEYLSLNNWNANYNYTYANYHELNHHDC
In short: as §1

ELF4 = ELF4 (Homo sapiens, UniProt Q99607 1-663); conditions: protein: recombinant; tags: N-terminal GST; dsDNA, one strand shown
In short: as §1

ELK4 = molecular target: T3, ELK4 (Homo sapiens, UniProt P28324-2 1-405); conditions: protein: recombinant; tags: N-terminal GST; dsDNA, one strand shown
T3 sequence: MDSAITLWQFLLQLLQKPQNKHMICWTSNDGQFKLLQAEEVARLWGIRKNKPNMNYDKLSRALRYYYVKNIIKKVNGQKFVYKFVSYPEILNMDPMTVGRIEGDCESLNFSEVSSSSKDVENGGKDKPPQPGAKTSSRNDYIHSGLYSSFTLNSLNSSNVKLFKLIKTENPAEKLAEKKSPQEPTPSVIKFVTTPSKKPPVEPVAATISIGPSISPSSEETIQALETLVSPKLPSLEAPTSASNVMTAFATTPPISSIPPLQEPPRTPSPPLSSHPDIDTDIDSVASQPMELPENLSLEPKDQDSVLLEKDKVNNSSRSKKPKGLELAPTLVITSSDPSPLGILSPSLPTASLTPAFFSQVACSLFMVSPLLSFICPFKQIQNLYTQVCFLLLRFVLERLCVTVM
In short: as §1

ETV2 = molecular target: T4, ETV2 (Homo sapiens, UniProt O00321 1-342); conditions: protein: recombinant; tags: N-terminal GST; dsDNA, one strand shown
T4 sequence: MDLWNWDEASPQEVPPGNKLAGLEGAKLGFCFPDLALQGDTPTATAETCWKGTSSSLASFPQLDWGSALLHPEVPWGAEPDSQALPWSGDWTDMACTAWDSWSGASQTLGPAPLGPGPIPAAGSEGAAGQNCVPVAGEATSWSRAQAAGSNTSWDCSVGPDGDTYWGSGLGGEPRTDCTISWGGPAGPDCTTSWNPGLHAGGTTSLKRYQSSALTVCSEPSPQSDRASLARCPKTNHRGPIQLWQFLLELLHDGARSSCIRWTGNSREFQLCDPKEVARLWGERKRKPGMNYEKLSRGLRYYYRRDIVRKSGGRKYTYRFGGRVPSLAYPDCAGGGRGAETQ
In short: as §1

ELF3 = molecular target: T5, ELF3 (Homo sapiens, UniProt P78545 1-371); conditions: protein: recombinant; tags: N-terminal GST; dsDNA, one strand shown
T5 sequence: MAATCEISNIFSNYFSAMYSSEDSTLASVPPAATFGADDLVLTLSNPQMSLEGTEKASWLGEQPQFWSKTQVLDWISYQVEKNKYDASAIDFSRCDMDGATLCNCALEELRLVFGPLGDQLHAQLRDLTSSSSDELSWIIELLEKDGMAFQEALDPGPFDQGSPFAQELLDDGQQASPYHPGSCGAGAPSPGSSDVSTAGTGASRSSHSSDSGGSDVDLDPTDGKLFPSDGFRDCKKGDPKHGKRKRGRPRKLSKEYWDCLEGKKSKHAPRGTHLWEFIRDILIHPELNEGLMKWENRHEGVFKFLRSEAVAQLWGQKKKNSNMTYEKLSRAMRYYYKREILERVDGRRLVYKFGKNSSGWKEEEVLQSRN
In short: as §1

CRX = CRX (Homo sapiens, UniProt O43186 1-299); conditions: protein: recombinant; tags: N-terminal GST; dsDNA, one strand shown
In short: as §1

Sequence of CRX (O43186 whole entry): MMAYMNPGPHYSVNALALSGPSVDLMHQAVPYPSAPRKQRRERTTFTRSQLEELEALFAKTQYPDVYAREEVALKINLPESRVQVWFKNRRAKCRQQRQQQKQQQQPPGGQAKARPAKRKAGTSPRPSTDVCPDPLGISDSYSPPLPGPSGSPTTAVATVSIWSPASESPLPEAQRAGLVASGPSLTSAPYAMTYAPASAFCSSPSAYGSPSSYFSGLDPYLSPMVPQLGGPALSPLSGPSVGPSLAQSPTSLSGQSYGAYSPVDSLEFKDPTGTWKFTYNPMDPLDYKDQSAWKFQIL
Sequence of ELF4 (Q99607 whole entry): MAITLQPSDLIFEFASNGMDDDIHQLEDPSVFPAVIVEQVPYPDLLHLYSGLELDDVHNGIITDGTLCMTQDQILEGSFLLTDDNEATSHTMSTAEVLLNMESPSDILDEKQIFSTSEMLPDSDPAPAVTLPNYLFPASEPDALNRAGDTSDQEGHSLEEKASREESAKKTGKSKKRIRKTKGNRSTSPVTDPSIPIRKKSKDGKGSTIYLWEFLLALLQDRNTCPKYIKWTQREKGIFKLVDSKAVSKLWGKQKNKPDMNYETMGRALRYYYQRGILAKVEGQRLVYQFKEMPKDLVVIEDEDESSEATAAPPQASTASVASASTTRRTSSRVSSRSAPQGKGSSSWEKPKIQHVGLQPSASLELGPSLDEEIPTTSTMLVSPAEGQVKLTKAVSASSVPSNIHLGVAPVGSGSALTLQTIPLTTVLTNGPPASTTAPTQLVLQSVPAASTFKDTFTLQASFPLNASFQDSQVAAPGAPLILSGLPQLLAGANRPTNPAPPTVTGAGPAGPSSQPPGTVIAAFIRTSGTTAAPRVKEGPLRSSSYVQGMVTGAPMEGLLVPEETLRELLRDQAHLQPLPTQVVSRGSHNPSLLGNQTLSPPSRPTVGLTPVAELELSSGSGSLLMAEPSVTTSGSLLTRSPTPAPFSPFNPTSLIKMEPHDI
Sequence of ETV5 (P41161 whole entry): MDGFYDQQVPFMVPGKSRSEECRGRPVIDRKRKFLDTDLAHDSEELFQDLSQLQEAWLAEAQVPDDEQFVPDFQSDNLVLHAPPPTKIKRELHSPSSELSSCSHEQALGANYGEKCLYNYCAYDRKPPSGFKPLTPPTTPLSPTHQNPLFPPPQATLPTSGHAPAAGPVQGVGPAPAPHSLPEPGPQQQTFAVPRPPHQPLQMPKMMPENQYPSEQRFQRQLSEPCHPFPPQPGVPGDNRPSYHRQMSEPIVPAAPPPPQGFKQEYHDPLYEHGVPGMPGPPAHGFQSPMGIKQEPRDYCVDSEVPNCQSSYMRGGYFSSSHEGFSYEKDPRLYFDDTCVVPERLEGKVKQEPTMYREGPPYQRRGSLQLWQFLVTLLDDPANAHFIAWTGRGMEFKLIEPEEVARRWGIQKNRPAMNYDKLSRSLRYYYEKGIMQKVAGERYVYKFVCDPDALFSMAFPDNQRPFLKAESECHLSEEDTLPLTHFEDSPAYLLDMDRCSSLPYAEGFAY
Sequence of HSF1 (Q00613 whole entry): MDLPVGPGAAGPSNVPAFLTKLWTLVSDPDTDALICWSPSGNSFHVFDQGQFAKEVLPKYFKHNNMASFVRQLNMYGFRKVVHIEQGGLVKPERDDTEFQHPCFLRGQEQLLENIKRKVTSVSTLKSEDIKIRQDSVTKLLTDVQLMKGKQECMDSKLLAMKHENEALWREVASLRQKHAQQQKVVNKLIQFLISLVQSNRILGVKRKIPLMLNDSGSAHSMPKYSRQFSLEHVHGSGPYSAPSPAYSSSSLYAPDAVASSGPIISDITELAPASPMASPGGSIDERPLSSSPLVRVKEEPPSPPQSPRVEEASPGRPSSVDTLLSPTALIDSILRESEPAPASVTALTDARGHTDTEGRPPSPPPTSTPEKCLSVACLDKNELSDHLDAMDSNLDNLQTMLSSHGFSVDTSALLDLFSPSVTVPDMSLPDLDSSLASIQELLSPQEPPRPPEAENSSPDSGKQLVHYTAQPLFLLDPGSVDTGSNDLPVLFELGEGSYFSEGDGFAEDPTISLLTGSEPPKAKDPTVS

Sequence: TAATCA
- binding signal (FEV): 1.13 fold enrichment (6-mer frequency, TF over GST control)
- binding signal (ETV5): 1.18 fold enrichment (6-mer frequency, TF over GST control)
- binding signal (HSF1): 1.64 fold enrichment (6-mer frequency, TF over GST control)
- binding signal (SPIC): 1.26 fold enrichment (6-mer frequency, TF over GST control)
- binding signal (ELF4): 1.11 fold enrichment (6-mer frequency, TF over GST control)
- binding signal (ELK4): 1.32 fold enrichment (6-mer frequency, TF over GST control)
- binding signal (ETV2): 1.27 fold enrichment (6-mer frequency, TF over GST control)
- binding signal (ELF3): 1.18 fold enrichment (6-mer frequency, TF over GST control)
- binding signal (CRX): 2.51 fold enrichment (6-mer frequency, TF over GST control)
